Several values for one entry are separate records, joined by “and”; a condition that tells them apart may be missing. Equal entries are not always repeated. Inconclusive results are not listed. Activity calls are given as the source filed them. Unless noted, calls follow the shape of the dose curve; as a rule, active = well fitted curve in the direction sought with a large enough effect in the repeat runs; inconclusive = weak or mixed curves; inactive = no such curve, though single readings can be large; an effect the other way counts as inactive or inconclusive.
Legend:
[1] = qHTS assay to identify small molecule agonists of the NFkB signaling pathway (AID 1159509; active = well fitted curve in the direction sought with a large enough effect in the signal ratio in the repeat runs, not every such curve was filed as active; the % refers to the signal ratio)
Outline: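 Readout: FRET fluorescence, 405 nm excitation, 460/530 nm emission; beta-lactamase expression disrupts FRET. Cells: ME-180 stably carrying NF-kB-driven bla reporter. Compound exposure 5 hr, 37 C, 5% CO2.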

[2] = qHTS assay to identify small molecule agonists of the endoplasmic reticulum stress response signaling pathway (AID 1159516; active = well fitted activation curve with a large enough effect in the signal ratio in the repeat runs, not every such curve was filed as active; the % refers to the signal ratio)
Outline: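 Cells are seeded at 1,500 per well and incubated overnight. Compounds in DMSO are added for 5 hr at 37 C, then beta-lactamase FRET substrate for 2 hr at room temperature, and fluorescence at 460 and 530 nm is measured.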

[3] = qHTS assay to identify small molecule agonists of the endoplasmic reticulum stress response signaling pathway - cell viability counter screen (AID 1159517; calls by dose curve; also: nearly all actives have a fitted effect of over 50% in size; also: potency is read from the fitted curve at half-maximal effect)
Outline: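 Steps: seed 1,500 ESRE-bla HeLa cells per well; incubate overnight at 37 C, 5% CO2; add compounds in DMSO for 5 hr; run FRET substrate 2 hr RT; add CellTiter-Glo, wait 30 min, read luminescence.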

[4] = qHTS assay to identify small molecule antagonists of the retinoid-related orphan receptor gamma (ROR-gamma) signaling pathway - cell viability counter screen (AID 1159520); also: nearly all actives have a fitted effect of over 50% in size; also: potency is read from the fitted curve at half-maximal effect
Outline: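 Tet-on ROR gamma CHO cells were given compounds for 2 hr, then doxycycline hyclate at 1 uM final, and incubated 16 hr at 37 C. Viability was measured as ATP content by CellTiter-Glo luminescence.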

[5] = target: Nuclear receptor ROR-gamma (Homo sapiens) (UniProt P51449); experiment: qHTS assay to identify small molecule antagonists of the retinoid-related orphan receptor gamma (ROR-gamma) signaling pathway (AID 1159521; also: nearly all actives have a fitted effect of over 50% in size; also: potency is read from the fitted curve at half-maximal effect)
Outline: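 Tet-on RORγ CHO cells carrying a ROR response element–luciferase reporter were pretreated with compounds for 2 h, then induced with 1 uM (final) doxycycline hyclate for 16 h at 37 C. Antagonism was read as decreased ONE-Glo luminescence.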

[6] = qHTS assay to identify small molecule agonists of the AP-1 signaling pathway - cell viability counter screen (AID 1159525; calls by dose curve; also: nearly all actives have a fitted effect of over 55% in size; also: potency is read from the fitted curve at half-maximal effect)
Outline: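 Same-well cytotoxicity counter screen of the Tox21 10K library in ME-180 cells. The readout is ATP-dependent luminescence after 5 h compound treatment. Data are normalised to DMSO and tetra n-octyl ammonium bromide controls.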

[7] = qHTS assay to identify small molecule agonists of the AP-1 signaling pathway (AID 1159526; calls by dose curve; also: potency is read from the fitted curve at half-maximal effect)
[8] = qHTS assay to identify small molecule agonists of the RXR signaling pathway - cell viability counter screen (AID 1159529); also: nearly all actives have a fitted effect of over 50% in size; also: potency is read from the fitted curve at half-maximal effect
Outline: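 RXR-alpha-UAS-bla HEK 293T cells in medium with 2% charcoal-stripped FBS were preincubated 5 hr, then exposed to compounds for 16 hr at 37 C. Viability was read as CellTiter-Glo luminescence after 30 min at room temperature.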

[9] = qHTS assay to identify small molecule antagonists of the retinoid acid receptor (RAR) signaling pathway - cell viability counter screen (AID 1159551); also: nearly all actives have a fitted effect of over 35% in size
Outline: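 Cells (C3RL4) are plated, incubated overnight, dosed with compound in DMSO, then given retinol at 1 uM final. After 6 h at 37 C, CellTiter-Glo is added and luminescence read following 30 min at room temperature.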

[10] = qHTS assay to identify small molecule antagonists of the retinoic acid receptor (RAR) signaling pathway (AID 1159552; also: nearly all actives have a fitted effect of over 50% in size; also: potency is read from the fitted curve at half-maximal effect)
Outline: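 RARE-luc C3RL4 cells; cpds + 1 uM (final) retinol, 6 hr, 37 C/5% CO2; luciferase reagent, 30 min RT, luminescence readout. Inhibitors of retinol-driven signal scored.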

[11] = qHTS assay to identify small molecule agonists of the retinoic acid receptor (RAR) signaling pathway (AID 1159553); details: C3RL4 RARE luciferase reporter, agonist, 6 h; activation: at 73.3 µM (top of the series); also: potency is read from the fitted curve at half-maximal effect
Outline: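 Seed C3RL4 reporter cells at 1,000 per well and incubate overnight at 37 C. Add compounds in DMSO, incubate 6 hr. Add luciferase reagent, wait 30 min at room temperature, read luminescence.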

[12] = qHTS assay to identify small molecule agonists of the vitamin D receptor (VDR) signaling pathway - cell viability counter screen (AID 743224); also: nearly all actives have a fitted effect of over 50% in size; also: potency is read from the fitted curve at half-maximal effect
Outline: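 Cells: VDR-bla, 2,000/well, settled 4 h. Treatment: compounds in DMSO, 16 h, 37C/5% CO2. Readout: CellTiter-Glo luminescence after 30 min RT.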

[13] = target: Retinoic acid receptor RXR-alpha (Homo sapiens) (UniProt P19793); experiment: qHTS assay to identify small molecule agonists of the RXR signaling pathway (AID 1159527; calls by dose curve; also: nearly all actives have a fitted effect of over 35% in size)
Sequence of Retinoic acid receptor RXR-alpha (Homo sapiens) (P19793 whole entry, looked up): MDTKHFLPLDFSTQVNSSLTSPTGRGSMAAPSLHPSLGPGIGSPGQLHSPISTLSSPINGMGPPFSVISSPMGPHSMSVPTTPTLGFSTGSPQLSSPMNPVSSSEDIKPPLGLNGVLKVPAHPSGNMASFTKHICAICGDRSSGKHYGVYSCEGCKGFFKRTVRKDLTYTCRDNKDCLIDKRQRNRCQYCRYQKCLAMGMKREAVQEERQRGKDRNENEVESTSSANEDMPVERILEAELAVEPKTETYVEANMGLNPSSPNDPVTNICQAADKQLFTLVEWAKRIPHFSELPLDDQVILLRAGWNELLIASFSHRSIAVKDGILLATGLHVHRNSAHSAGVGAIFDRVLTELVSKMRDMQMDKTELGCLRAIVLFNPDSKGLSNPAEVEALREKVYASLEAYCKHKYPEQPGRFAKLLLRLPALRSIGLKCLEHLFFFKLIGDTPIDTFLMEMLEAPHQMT
Outline: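 GeneBLAzer RXR-alpha-UAS-bla HEK 293T cells in medium with 2% charcoal-stripped FBS, pre-incubated 5 hr at 37 C, then exposed to compounds 16 hr. Beta-lactamase reporter read by FRET substrate, 2 hr room temperature, 460/530 nm emission.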

[14] = qHTS assay to identify small molecule antagonists of the vitamin D receptor (VDR) signaling pathway - cell viability counter screen (AID 743225); also: nearly all actives have a fitted effect of over 50% in size; also: potency is read from the fitted curve at half-maximal effect
Outline: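 VDR-bla HEK 293T cells, 4 h pre-incubation at 37C, then compound plus 1-alpha,25-dihydroxyvitamin D3 (3 nM final) for 16 h. After the beta-lactamase FRET read, CellTiter-Glo was added to the same wells; luminescence after 30 min at room temperature.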

[15] = qHTS assay to identify small molecule antagonists of the estrogen related receptor (ERR) signaling pathway (AID 1224819)
Outline: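 qHTS in ERR cells, 2,000/well, 1536 format. Cpd (DMSO) added after 6 h settle, 18 h 37 C. One-Glo luminescence, 30 min RT.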

[16] = qHTS assay to identify small molecule agonists of the estrogen related receptor (ERR) signaling pathway (AID 1224820)
Outline: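 Luminescence readout (One-Glo, 30 min RT) from NTP-supplied ERR cell line exposed to compounds for 18 h at 37 C. Cells seeded 2,000 per well and pre-incubated 6 h before pin-tool compound transfer.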

[17] = system: estrogen-related receptor alpha (ERRalpha) with PGC-1alpha coactivator, human; experiment: qHTS assay to identify small molecule antagonists of the estrogen related receptor signaling pathway with the pleiotropic PPARgamma coactivator (PGC) (AID 1224821; calls by dose curve)
Outline: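 PGC/ERR reporter cells; 6 h pre-incubation 37 C/5% CO2; pin-tool compound in DMSO, 18 h 37 C; One-Glo added, 30 min RT; luminescence read. qHTS antagonist mode.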

[18] = qHTS assay to identify small molecule agonists of the estrogen related receptor signaling pathway with the pleiotropic PPARgamma coactivator (PGC) (AID 1224823)
Outline: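 Luminescence readout (One-Glo, 30 min RT) from PGC/ERR cell line treated 18 h at 37 C with pin-tool-delivered DMSO compound solutions; cells plated 6 h before dosing. Quantitative HTS format.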

[19] = qHTS assay to identify small molecule antagonists of the estrogen related receptor signaling pathway with the pleiotropic PPARgamma coactivator (PGC) cell viability counter screen (AID 1224822;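 also: viability read after 17.5 h compound exposure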)
Outline: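 Multiplexed viability counter screen run in PGC/ERR cells treated with compounds for 17.5 h at 37 C; live-cell protease signal measured by CellTiter-Fluor fluorescence.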

Measured: Potency

CC(C)C[C@H](NC(=O)[C@H](CCc1ccccc1)NC(=O)CN1CCOCC1)C(=O)N[C@@H](Cc1ccccc1)C(=O)N[C@@H](CC(C)C)C(=O)[C@@]1(C)CO1
inactive: [1] | [2] | [3] | [6] | [7] | [8] | [9] | [10]
active: [4] 750 nM | [5] 1.19 µM | [11] 0.0473 µM

CCCCCCNC(=O)n1cc(F)c(=O)[nH]c1=O
not listed: [9] | [13] | [14] | [15] | [16] | [17] | [18] | [19]
inactive: all other assays above

CC(C)Nc1cccnc1N1CCN(C(=O)c2cc3cc(NS(C)(=O)=O)ccc3[nH]2)CC1
not listed: [5] | [6] | [14] | [15] | [16] | [17] | [18] | [19]
inactive: all other assays above

CN1CCCC(CC2c3ccccc3Sc3ccccc32)C1 (stereo not given)
inactive: [1] | [2] | [3] | [9]
active: [12] 26.6 µM | [14] 21.3 µM | [7] 16.9 µM

O=c1[nH]ncc2ccccc12
not listed: [6] | [10] | [13] | [15] | [16] | [17] | [18] | [19]
inactive: all other assays above

CC(=O)N/N=C/c1ccc([N+](=O)[O-])o1
active: [10] 29.8 µM
inactive: [12] | [14] | [1] | [2] | [3] | [5] | [7] | [8] | [9]

CN(C)CCC=C1c2ccccc2C=Cc2ccccc21
not listed: [6] | [7] | [8] | [10] | [13] | [14] | [19]
inactive: all other assays above

CCOC(=O)[C@H](CCc1ccccc1)N[C@@H](C)C(=O)N(CC(=O)O)C1Cc2ccccc2C1
active: [6] 19 µM | [8] 5.35 µM
inactive: [12] | [14] | [1] | [2] | [3] | [4] | [5] | [7] | [9]

C1C[C@@H]2[C@H]3CC[C@H](C3)[C@@H]2C1
not listed: [7] | [12] | [14] | [15] | [16] | [17] | [18] | [19]
inactive: all other assays above

CN1C[C@H](C(=O)N[C@]2(C)O[C@@]3(O)[C@@H]4CCCN4C(=O)[C@H](Cc4ccccc4)N3C2=O)C[C@@H]2c3cccc4[nH]cc(c34)C[C@H]21
not listed: [4] | [8] | [12] | [14] | [15] | [17] | [19]
inactive: all other assays above

COc1ccccc1N1CCN(CC(O)COc2cccc3ccccc23)CC1 (stereo not given)
active: [6] 23.9 µM | [8] 12 µM | [10] 26.6 µM
inactive: [12] | [14] | [1] | [2] | [3] | [4] | [9] | [11] | [19]

CCCCCCCCC(CCCCCC)C(=O)O (stereo not given)
active: [3] 54.9 µM | [6] 49 µM
inactive: [1] | [2] | [4] | [5] | [9]

Brc1cc(Br)c(Oc2cc(Br)c(Br)cc2Br)cc1Br
active: [12] 23.9 µM
inactive: [14] | [1] | [2] | [3] | [4] | [5] | [6] | [9]

CC(C)(O)c1ccc(CNC(=O)c2cccnc2Oc2ccc3nonc3c2)cc1
not listed: [8] | [10] | [13] | [15] | [16] | [17] | [18] | [19]
inactive: all other assays above

Cc1cc(O)ccc1O
inactive: [12] | [1] | [2] | [3] | [13]
active: [5] 24.6 µM | [8] 22.1 µM

CCC1(CO)COCOC1
not listed: [6] | [12] | [15] | [16] | [17] | [18] | [19]
inactive: all other assays above

COc1cc(N)c(Cl)cc1C(=O)NC1CCN(CCCOc2ccc(F)cc2)CC1OC (stereo not given)
inactive: [14] | [1] | [2] | [3] | [4] | [5] | [7] | [8] | [9] | [11]

C=CCc1ccccc1OCC(O)CNC(C)C (stereo not given)
not listed: [6] | [10] | [11] | [15] | [16] | [17] | [18]
inactive: all other assays above

N#[N+]c1ccc2c(S(=O)(=O)[O-])cccc2c1O
not listed: [6] | [15] | [16] | [17] | [18] | [19]
inactive: all other assays above

C[C@@H]1CC(=O)NN=C1c1ccc(NN=C(C#N)C#N)cc1
active: [4] 2.98 µM and 2.11 µM | [5] 4.22 µM
inactive: [1] | [3] | [8] | [9] | [10]

Cc1ccc2c(Br)cc(Br)c(O)c2n1
active: [8] 26.8 µM
inactive: [12] | [1] | [2] | [3] | [9] | [11]

CC1(CN2CCC(n3c(=O)[nH]c4ccccc43)CC2)OCc2ccccc2-n2cccc21 (stereo not given)
inactive: [1] | [2] | [6] | [9] | [11]
active: [10] 29.8 µM
